Screens deposited in PubChem by National Center for Advancing Translational Sciences (NCATS).
The entries come from a sample that favours hits as a whole.
Pf Dd2 growth: blocks in vitro growth of P. falciparum Dd2. 120,000 tested, 4.3% active. Potency, µM (titrated, usually from 28.9 µM), for inactives: top-dose activity, negative = inhibition, most hits filed as inhibitors. P. falciparum Dd2 growth, SYBR Green, 72 h. AID 1347417; active = well fitted inhibition curve with a large enough effect;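 also: plate controls were DMSO vehicle for no effect and reference drug for full effect; nearly all actives have a fitted effect of over 65% in size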
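Infected erythrocytes (Dd2, 0.3% parasitemia, 2.5% hematocrit final) are added to compound in RPMI-1640/Albumax II medium, grown 72 h at 37C in low oxygen, then lysed with saponin/Triton-X containing SYBR Green and read by fluorescence.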
An asterisk follows results filed as active; i = inactive; [ ] = remark or other dose. Potency is read from the fitted curve at half-maximal effect.

SMILES | Pf Dd2 growth
COC(=O)c1ccc(OCC2c3cc(OC)c(OC)cc3CCN2C(=O)c2ccccc2F)cc1 (configuration not stated) | 10µM*
O=C(NCCn1ccn2nc(-c3ccc(F)cc3)cc2c1=O)c1ccc(F)c(Cl)c1 | i
COc1ncccc1CNC[C@H]1O[C@@H]2C[C@@H](CC(=O)NCc3nccn3C)O[C@@H]2[C@@H]1O | -5%[44.1 µM]
CCc1nccn1CCC(=O)N1CC[C@@](O)(C2CCOCC2)[C@H](C)C1 | 2%
CCN1CCC2(CCC1=O)CN(Cc1nc(CCOC)no1)CCN2C (configuration not stated) | -20%
O[C@@H]1[C@@H](Cn2cc(C3CC3)nn2)C[C@@H](NCc2nccs2)[C@@H]1O | 10%
Cn1cccc1CN1CCC(C2CCN(S(C)(=O)=O)CC2)C1 (configuration not stated) | i
CCn1cc(-c2ccc(Cl)cc2)cc1C(=O)NCCN1CCOCC1 | -19%
O=C(CC[C@H]1NC(=O)c2ccccc2NC1=O)NCCCc1nnc2ccccn12 | -13%
CCOC(=O)C1(Cc2cccc(OC)c2)CCCNC1 (configuration not stated) | 11µM*
COc1ccc(-c2noc([C@@H]3C[C@H](NC(=O)c4ccc(F)cc4)CN3C)n2)cc1 | i
CC(O)c1cc2n(n1)CCN(C(=O)c1cc(=O)n(C)c(=O)n1C)C2 (configuration not stated) | 4%
COCCS(=O)(=O)c1ncc(CN(C)C(C)c2ccon2)n1Cc1ccccc1 (configuration not stated) | -4%
COc1ccccc1N1CCN(C(=O)c2ccc3c(c2)N(Cc2ccccc2)C(=O)c2ccccc2S3(=O)=O)CC1 | 7.1µM*
Cn1c(CNCC2(COc3cccnc3)C[C@@H](O)[C@@H](O)C2)nc2ccccc21 (some centres not stated) | 5%
CNc1nc(C(=O)N2C[C@@H](C(=O)O)[C@H](c3ccc4c(c3)OCO4)C2)cs1 | 34%
Cc1cc(NC(=O)c2ccc3c(c2)N(Cc2cccc(Cl)c2)C(=O)c2ccccc2S3=O)ccc1Br (configuration not stated) | 10µM*
COc1ccc(-c2cc(-c3cccs3)nc3c(C)noc23)cc1OC | i
CN1CCCCCCN(S(=O)(=O)c2ccccc2)[C@H]2CCC[C@H]2C1=O | 4µM*
O=C(O)c1ccc2c(c1)CC(=O)N2Cc1ccc(F)cc1 | i
COCCCNC(=O)C1CCN(Cc2cc3ccccc3n2Cc2ccccc2C)CC1 | -16%
COCc1ccc2c(c1)c(OC(C)(C)C(=O)NCc1cnccn1)nn2Cc1ccccc1 | -24%
COCCn1c(=O)n([C@H]2CCCN(C(=O)CN3CCCC3=O)C2)c2ncccc21 | 5%
Cc1ccc(CN2CCc3nc(N(C)Cc4cccnc4)[nH]c(=O)c3CC2)o1 | i[5.79 µM]
Cc1ccc(S(=O)(=O)c2nc(S(=O)(=O)c3ccc(C)cc3)c(NC(C)C)s2)cc1 | -11%
SMILES | Pf Dd2 growth
Cc1ncsc1CN1CCCCCCNC(=O)[C@@H]2C[C@@H](C(=O)N3CCc4ccccc4C3)C[C@@H]21 | 4.5µM*
Cc1ccc(-n2c(C3CCN(C(=O)c4ccc(C#N)cc4)CC3)n[nH]c2=O)cc1 | -2%
O=C(CCc1cccs1)N1CCOC(CCCc2ccccc2)C1 (configuration not stated) | -4%
Cc1c(CCNC(=O)Cc2ccccc2)sc2nc(-c3ccc(F)cc3)nn12 | i
c1coc(CN2CCc3c(sc4ncnc(N5CCOCC5)c34)C2)c1 | 8.9µM*
Cc1ccc2c(c1)N1C(=O)OC[C@@H]1CCN(C(=O)c1ccc(C#N)cc1)C2 | -2%[44.1 µM]
O=C(Cn1ncc2c3ccccc3n(Cc3ccc(F)cc3)c2c1=O)NC1CCCCCC1 | i
CC(C)NC(=O)C(C)[C@@H]1CC[C@@]2(C)CC[C@H](NC(=O)c3cncnc3)[C@@H](C)[C@@H]2[C@H]1O (some centres not stated) | 0%[44.1 µM]
Cc1nn(-c2ccccc2)c2nc(C3CC3)cc(C(=O)NCc3ccccc3Cl)c12 | i
O=C(NCc1ccccc1)c1ccccc1OC1CN(Cc2ccc(F)c(F)c2)C1 | -3%
COc1ccccc1-c1cc(NCc2cnccn2)c2onc(C)c2n1 | -19%[44.1 µM]
CCn1ccc(C(=O)N2CCc3c(nc(-c4ccc(OC)cc4)[nH]c3=O)C2)n1 | -29%
COc1ccc(Nc2cnc3ccc(-c4ccc(F)cc4)nn23)cc1OC | 2.8µM*
Cn1nc(C2CCCN(C(=O)C3CCOCC3)C2)n(C2CCCC2)c1=O (configuration not stated) | 39%
O=C(Cc1ccccc1)Nc1ccc([C@@H](O)[C@H]2COCC(=O)N2Cc2ccncc2)cc1 | -25%[44.1 µM]
CC(C)=CCC1(CO)CCCN(c2ncccc2C(=O)N2CCCC2)C1 (configuration not stated) | -8%
CN(C)c1ccc(NC(=O)Cn2cc(S(=O)(=O)Cc3cccc(Cl)c3)c3ccccc32)cc1 | i
COCCOC1CCOC2(CCN(C(=O)c3cc(C)nn3C)CC2)C1 (configuration not stated) | -18%
CCCS(=O)(=O)N1CC(c2nc(CCOc3cccc(C)c3)no2)C1 | -17%
Cc1nn(CC(=O)NCc2ccccc2Cl)c(=O)c2nn(-c3ccccc3)c(C)c12 | 11%
Cc1ccccc1CCC1CCCN(C(=O)CCc2cnccn2)C1 (configuration not stated) | i
O=C1CC(c2ccccc2)N(Cc2ccncc2)CCCN(C(=O)c2ccsc2)CCN1 (configuration not stated) | 5.6µM*
COc1cccc(/C=C/c2onc(C)c2S(=O)(=O)N2CCC(C(=O)N3CCC(C)CC3)CC2)c1 | -9%
Cc1cccc(C)c1NC(=O)CSc1nc(-c2ccccc2)nc2c1Cc1c(CO)cnc(C)c1O2 | 12%
Cc1ccc(NC(=O)Cn2cc(C(=O)c3ccco3)c3ccccc32)c(C)c1 | -19%
SMILES | Pf Dd2 growth
CCN1C(=O)C2(CCN(C(C)=O)CC2)c2ccccc21 | 42%
CCOc1ccc(NC(=O)c2cc3cc4cc(OC)ccc4nc3s2)cc1 | -2%
Cc1ccc(NC(=O)N2CCC3(CC2)SCC(=O)N3Cc2ccccc2)cc1 | i
COc1cccc(-c2nc(SCC(=O)Nc3ccc4c(c3)OCO4)c(-c3ccccc3)[nH]2)c1 | -22%
CC(C)NC(=O)N(C1CCOCC1)C1CN(S(=O)(=O)Cc2ccccc2F)C1 | -29%
O=C(c1cc(COc2ccc3c(c2)OCO3)[nH]n1)N1CCCC1c1ccccn1 (configuration not stated) | -11%
Cc1ccc(NC(=O)Nc2ccc(C)n(CC(=O)N3CCC(C)CC3)c2=O)cc1 | i
CN(c1ncnc2c1c(-c1ccccc1)cn2-c1ccc(F)cc1)C1CCCCC1 | -7%
O=c1[nH]c(C2CCCN(Cc3ccc(Cl)cc3)C2)nc2ccc(F)cc12 (configuration not stated) | 8.9µM*
COc1cccc(CN2CCc3c(cc(C(=O)N4CCOCC4)n3C)C2)c1 | -16%
COc1cc(OC)c(C2C=C(c3ccc(C)cc3)Nc3c(C(=O)Nc4ccccc4)cnn32)cc1OC (configuration not stated) | 10µM*
CCCCc1ncc(CN2CCCC(C(=O)Nc3ccccc3-c3ccc(OC)cc3)C2)[nH]1 (configuration not stated) | 8.9µM*
